According to PubChem BioAssay (EPA / NIEHS):
Active and inactive are the calls of the source. How the source made its calls: active means hit-call score of the fitted dose curve at least 0.9, where 1 is the maximum; inactive means score below 0.9.

Test: CCTE_Shafer_MEA_dev_network_spike_duration_std: CCTE's Neural Network Formation Assay for Standard Deviation of Network Spike Duration, Shafer Lab (AID 2284052);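 further: hits are decreases in network spike duration SD versus DMSO vehicle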
Procedure: CCTE_Shafer_MEA_dev assay is conducted using Axion Biosystems 48 well microelectrode array (MEA) plates and Maestro recording system. Each well of the MEA plate contains a grid of 16 microelectrodes embedded in the culture surface. Electrically active cells, such as neurons, can be cultured over the electrodes, and electrical activity in these cells can be recorded extracellularly. The spontaneous firing of neurons is captured from each electrode on a microsecond timescale providing both temporally and spatially precise data. […] The CCTE_Shafer_MEA_dev assay uses primary cultures of rat cortical neurons. Recordings are made on days post-plating 5, 7, 9 and 12. As these cultures mature over time, neural networks develop functional activity and form cohesive networks in which electrical activity can be highly coordinated. CCTE_Shafer_MEA_dev_network_spike_duration_std is 1 of 19 assay components of the CCTE_Shafer_MEA_dev assay. It measures the standard deviation of the duration of network spikes (temporally-clustered groups of action potential firing across multiple electrodes) during a recording in a microelectrode array (MEA) using Axion Biosystems Maestro 768 channel amplifier with the AxIS adaptive spike detector. To collapse across multiple recordings made on days post-plating 5, 7, 9 and 12, the trapezoidal area-under-the-curve of the component is calculated.Data from the assay component CCTE_Shafer_MEA_dev_network_spike_duration_std was analyzed into 1 assay endpoint. This assay endpoint, CCTE_Shafer_MEA_dev_network_spike_duration_std, was analyzed in the negative analysis fitting direction relative to DMSO as the negative control and baseline of activity. Using a type of functional reporter, gain or loss-of-signal activity can be used to understand electrical activity.
On the day prior to culture, each well was coated thoroughly with 150 uL of 0.05% polyethyleneimine (PEI, Sigma Cat P3143) in 50 mM HEPES (Sigma Cat H7523) at a pH of 8. The plate was incubated at 37C for one hour. PEI was rinsed out with 500 uL of sterile water three times. Plates were stored at 4C until the day of culture. This culture was plated at a seeding density of 1.5 x 10^5 cells/well on a 48-well MEA plate, prepared as described above. Cells were administered via a 25 uL media/laminin ([…]; Sigma Cat L2020-1MG) drop directly onto the microelectrode array, as adding the cells with the laminin results in better attachment than pre-coating with laminin. After 2 hours, an additional 475 uL of cortical media was added and the cells returned to the incubator. Exposure starts at day 0 of plating and is continued over twelve days of network development until the experiment is terminated. Cells are fed with fresh medium on DIV 5 and 9, following the recordings on those days. The entire volume of media in the well is exchanged and any vehicle or compound treatment is renewed. Complete details are found in OP-NHEERL/ISTD/SBB/TJS/2015-03-r0 (available on request, email shafer.tim@epa.gov). Measurement of the electrical activity is non-invasive, and recordings can be made from the same plate over multiple different days of the culture. In cortical neurons, this allows for the measurement of extracellular action potentials over the period during which networks form in the MEA plate.

Row | Compound | AC50 | outcome
1 | NC(=O)c1ccc(N)nc1 | 7.69 µM (active) | 
2 | CC(C)[C@@H](Nc1ccc(C(F)(F)F)cc1Cl)C(=O)OC(C#N)c1cccc(Oc2ccccc2)c1 (stereo not given in full) |  | inactive
3 | CC(F)(F)CC(F)(F)F |  | inactive
4 | CCOCn1c(-c2ccc(Cl)cc2)c(C#N)c(Br)c1C(F)(F)F | 1.64 µM (active) | 
5 | C=CCOC(F)(C(F)(F)F)C(F)(F)F |  | inactive
6 | Cc1cc(C(F)(C(F)(F)F)C(F)(F)F)ccc1NC(=O)c1cccc(I)c1C(=O)NC(C)(C)CS(C)(=O)=O |  | inactive
7 | O=S(=O)(F)C(F)(F)C(F)(F)C(F)(F)C(F)(F)F |  | inactive
8 | Cc1ccccc1OP(=O)(Oc1ccccc1C)Oc1ccccc1C |  | inactive
9 | C=CC(F)(C(F)(F)F)C(F)(F)C(F)(F)F (stereo not given) |  | inactive
10 | CC1(C)[C@H](C(=O)O[C@H](C#N)c2cccc(Oc3ccccc3)c2)[C@@H]1/C=C(\Cl)C(F)(F)F |  | inactive
11 | FC(F)OCC(F)(F)C(F)(F)F |  | inactive
12 | CC(=O)C(F)(F)C(F)(F)F |  | inactive
13 | CNC(=O)CSP(=O)(OC)OC |  | inactive
14 | OC(Cc1ccccc1Cl)(Cn1[nH]cnc1=S)C1(Cl)CC1 (stereo not given) |  | inactive
15 | CS(=O)(=O)c1ccc(C(=O)C2C(=O)CCCC2=O)c(Cl)c1COCC(F)(F)F |  | inactive
